# Results: PubChem BioAssay (EPA / NIEHS)
# Several values for one entry are separate records, joined by “and”; a condition that tells them apart may be missing. Equal values may be shown once. Some compounds were tested as several samples or in several runs, with calls that do not always agree. Activity calls are given as the source filed them. How the source made its calls: active means hit-call score of the fitted dose curve at least 0.9, where 1 is the maximum; inactive means score below 0.9.
# Read-out: Transforming growth factor beta 1 (TGFb1), TGFB1 (gene 7040)
# Experiment: BSK_KF3CT_TGFb1: BioMAP Diversity Plus: KF3CT Assay for Transforming growth factor beta 1 (TGFb1) Biomarker Activity (AID 2283072)
# Conditions: primary human keratinocytes with fibroblasts; actives raise or lower the signal
# Protocol: BSK_KF3CT is a cell-based, multiplexed-readout assay that uses keratinocytes and foreskin fibroblasts, a human skin primary cell co-culture, with measurements taken at 24 hours after chemical dosing in a 96-well plate.BSK_KF3CT_TGFb1 is an assay component measured in the BSK_KF3CT assay. It measures TGF-b1 antibody related to regulation of gene expression using ELISA technology.Data from the assay component BSK_KF3CT_TGFb1 was analyzed into 1 assay endpoint. This assay endpoint, BSK_KF3CT_TGFb1, was analyzed with bidirectional fitting relative to DMSO as the negative control and baseline of activity. Using a type of binding reporter, gain or loss-of-signal activity can be used to understand changes in the signaling as they relate to the gene TGFB1. Furthermore, this assay endpoint can be referred to as a primary readout, because this assay has produced multiple assay endpoints where this one serves a signaling function. To generalize the intended target to other relatable targets, this assay endpoint is annotated to the growth factor intended target family, where the subfamily is transforming growth factor beta.
# The levels of cell surface (or secreted, indicated by the prefix "s") biomarker endpoints were measured by ELISA. Overt cytotoxicity to cells in confluent adherent cultures (all systems other than the BT system) was assessed by measuring total protein levels using sulforhodamine B (SRB) staining in parallel cultures at the time of biomarker measurements, indicated as SRB endpoints. For proliferation assays for adherent cell types, individual cell types are cultured at sub-confluence and relative cell numbers quantified by SRB staining at time points optimized for each system (48 h: 3C and CASM3C systems; 72 h: BT and HDF3CGF systems; 96 h: SAg system). SRB was performed by staining cells with 0.1% SRB after fixation with 10% TCA and reading wells at 560 nm.Viability and proliferation of PBMC (T cells) was quantified by Alamar Blue reduction for the SAg and BT systems. For PBMC viability (referred to as PBMC Cytotoxicity within the assay endpoint names), cells were plated (75,000/well in a 96-well plate) and then chemical samples added for 1 h before addition of activators, SEB and TSST-1 (20 ng/mL final concentration each). Cells were incubated for 90 h. Then, Alamar Blue (20 uL/well) (Invitrogen, Cat DAL1100) was added for 6 h, and the plates were read with a fluorescence microplate reader at 546/580 nm (excitation/emission). For PBMC proliferation, cells were plated and activated as above but incubated for only 16 h prior to addition of Alamar Blue. Plates were read after 6 h.
Structure (SMILES),outcome,AC50
CON(C)C(=O)Nc1ccc(Cl)c(Cl)c1,inactive,
CN(C)C(=S)SSC(=S)N(C)C,,8.71 µM (active)
COc1cnc(OC)n2nc(NS(=O)(=O)c3c(OCC(F)F)cccc3C(F)(F)F)nc12,inactive,
COc1ccc(C(c2ccc(OC)cc2)C(Cl)(Cl)Cl)cc1,inactive,
Fc1ccc(Oc2ccnc3cc(Cl)cc(Cl)c23)cc1,inactive,
C=CCC1=C(C)C(OC(=O)C2C(C=C(C)C)C2(C)C)CC1=O (stereo not given),inactive,26.6 µM (active) and 33.3 µM (active) and 21 µM (active)
CC(Oc1ccc(Cl)cc1Cl)C(=O)O (stereo not given),inactive,
COP(N)(=O)SC (stereo not given),inactive,
CCCCNC(=O)OCC#CI,,30.1 µM (active) and 14.9 µM (active)
COc1nc(C)nc(NC(=O)NS(=O)(=O)c2ccccc2CCC(F)(F)F)n1,inactive,
CCNc1nc(Cl)nc(NC(C)C)n1,inactive,
COc1nc(C)nc(NC(=O)NS(=O)(=O)c2ccccc2Cl)n1,inactive,
COc1nc(NC(C)C)nc(NC(C)C)n1,inactive,
C=CCC1=C(C)[C@@H](OC(=O)[C@@H]2[C@@H](C=C(C)C)C2(C)C)CC1=O,inactive,
CCOc1cc(Oc2ccc(C(F)(F)F)cc2Cl)ccc1[N+](=O)[O-],inactive,
CCNc1nc(Cl)nc(NCC)n1,inactive,
O=C(O)COc1nc(Cl)c(Cl)cc1Cl,inactive,
CCOC(=O)CC(SP(=S)(OC)OC)C(=O)OCC (stereo not given),inactive,
CCCCOC(=O)c1ccccc1C(=O)OCCCC,inactive,

Structure (SMILES),outcome,AC50
COC(=O)c1ccccc1C(=O)OC,inactive,
CC1=C(C(=O)Nc2ccccc2)SCCO1,inactive,
CC(C)C1(C)N=C(c2nc3ccccc3cc2C(=O)O)NC1=O (stereo not given),inactive,
CNC(=S)S,inactive,
CO/C=C(/C(=O)OC)c1ccccc1Oc1cc(Oc2ccccc2C#N)ncn1,inactive,
CC1COC(Cn2cncn2)(c2ccc(Oc3ccc(Cl)cc3)cc2Cl)O1 (stereo not given),,34.5 µM (active)
C#CCOS(=O)OC1CCCCC1Oc1ccc(C(C)(C)C)cc1 (stereo not given),inactive,
N#Cc1cc(Br)c(O)c(Br)c1,inactive,
Oc1ccccc1-c1ccccc1,inactive,
CCCN(CCC)c1c([N+](=O)[O-])cc(S(N)(=O)=O)cc1[N+](=O)[O-],inactive,34.4 µM (active)
Cc1c(F)c(F)c(COC(=O)C2C(/C=C(\Cl)C(F)(F)F)C2(C)C)c(F)c1F (stereo not given),inactive,
COC(=O)C(C)Oc1ccc(Oc2ccc(Cl)cc2Cl)cc1 (stereo not given),inactive,
CCON=C(CC)C1=C(O)CC(c2c(C)cc(C)cc2C)CC1=O (stereo not given),inactive,
COC(=O)N(OC)c1ccccc1COc1ccn(-c2ccc(Cl)cc2)n1,inactive,
N#Cc1nn(-c2c(Cl)cc(C(F)(F)F)cc2Cl)c(N)c1S(=O)C(F)(F)F (stereo not given),inactive,
CCCCNC(=O)n1c(NC(=O)OC)nc2ccccc21,inactive,
COC(=O)C=C(C)OP(=O)(OC)OC,inactive,
CS/C(C)=N/OC(=O)N(C)SN(C)C(=O)O/N=C(\C)SC,,13.3 µM (active)
Cc1cc(Cl)ccc1OCC(=O)O,inactive,
